Source: PubChem BioAssay (Broad Institute)
aSyn 5UTR act: Activators working through SNCA 5'UTR binding (MLPCN). actives 7.1% (n = 300,000). activity score, % (tested at 7.5 µM), hits read low. AID 1814. alpha-synuclein 5'UTR reporter, activators screen; in the data active = activity score below about -60%
* = called active by the depositor. The list is a sample of the results.

SMILES | aSyn 5UTR act
O=S(=O)(Nc1nc2ccccc2nc1N1CCc2ccccc2C1)c1ccc(Cl)cc1 | 86
Cc1cc(C(=O)Nc2nc3ccc(Cl)cc3s2)nn1C | -128*
COc1ccc2oc(=Nc3cc(F)ccc3F)c(C(N)=O)cc2c1 | -176*
CCOC(=O)Nc1ccc2c(C)cc(=O)oc2c1 | -178*
N#C/C(=C\C=C\c1ccccc1)C(=O)NCc1ccco1 | -63*
Cc1cc(/C=C2\SC(=S)N(Cc3ccco3)C2=O)c(C)n1-c1ccccc1 | -74*
COc1ccc(S(=O)(=O)N2c3cc(Cl)ccc3Oc3nc4ccccc4nc32)cc1 | 100
COc1ccc(-c2nc3c(n2O)CCc2c-3no[n+]2[O-])cc1 | -131*
CC(C)=CCC/C(C)=C/CC(C)(C)CNCCN1CCNCC1 | -64*
CCCCNC(=S)NNC(=O)c1csc(C)c1 | -63*
O=C(Nc1ccc2oc(-c3ccccc3F)nc2c1)c1ccccc1F | -188*
COc1ccccc1OCc1cc(C(=O)N2CCCC(OCc3cccnc3)C2)no1 (stereo not given) | -134*
Cc1cccc2c3nc4ccccc4nc3n(C)c12 | -78*
CS(=O)(=O)c1nc2c(cc1C#N)CCCC2 | -85*
CCOc1ccccc1NC(=O)c1oc2ccccc2c1NC(=O)C1CCCO1 (stereo not given) | -63*
Clc1ccc(-c2cc(CSc3ccccc3)on2)cc1 | -181*
O=C(Nc1nc2c(cc3c4c(cccc42)CC3)s1)c1ccccc1Cl | -65*
COCCn1c(COc2ccc(C)cc2)nc2ccccc21 | -95*
CC(=O)c1c(C)oc2c1C(=O)c1ccccc1C2=O | -62*
COc1ccc(C(=O)Nc2scc(-c3ccc(Cl)cc3Cl)c2C(N)=O)cc1 | -237*
Cc1nc(NC(=O)/C=C/c2ccccc2)sc1C(=O)N(C)C | -166*
Cc1nc(NC(=O)c2cncc(Br)c2)ccc1Br | -109*
CC(=O)N1N=C(c2ccc(C)cc2)OC1c1ccc(C)cc1 (stereo not given) | -129*
CN(C)c1ccc(/C=N/N2CCN(c3ccccn3)CC2)cc1 | -126*
Cc1ccc(NC(=O)c2ncc(Cl)c(Cl)c2Cl)cc1C | -164*
SMILES | aSyn 5UTR act
Cc1cccc(/C(N)=N/OC(=O)c2ccc(Br)o2)c1 | -210*
CC(C)c1ccc(NC(=O)COc2ccccn2)cc1 | -130*
Cc1ccccc1NC(=O)C(=O)Nc1ccccc1C | -143*
O=C1c2cc(F)ccc2-n2c1nc1ccccc1c2=O | 66
Cc1ccsc1/C=N/Nc1ncnc2nc[nH]c12 | -90*
O=C(c1ccc(COc2ccc(Cl)cc2Cl)o1)N1CCCC1 | -63*
Cc1occc1C(=O)NN=C1C2CC3CC(C2)CC1C3 | -141*
COc1ccc(-c2noc(-c3ccco3)n2)cc1OC | -110*
COc1ccc(-c2nc3ccc([N+](=O)[O-])cc3[nH]2)cc1 | -63*
COc1cc(C2Nc3ccccc3C(=O)N2c2ccc(Cl)cc2)c(Cl)cc1OCC(=O)O (stereo not given) | -137*
O=C(N/N=C/c1ccc(OC(=O)c2ccco2)cc1)c1ccccn1 | -123*
COCCCNC(=S)N/N=C/c1ccc(N(C)C)cc1Cl | -107*
C=CCN1c2ccccc2[C@]23C[C@@H](C(=O)OC)N(C(=O)c4cc(C)oc4C)C2=NC(C(=O)OC)=C(C(=O)OC)[C@H]13 | -62*
Cc1nc(N)sc1N=Nc1ccc(Br)cc1 | -254*
O=c1oc2ccccc2nc1/C=C(O)/C=C/c1ccc(F)cc1 | -88*
O=C(NCCS(=O)(=O)NCCc1ccccc1)c1ccccc1 | -62*
COc1cc(CNCCO)ccc1OCC(=O)Nc1ccc(Br)cc1 | -69*
CC12CCC(C(=O)Nc3nc4ccccc4s3)(OC1=O)C2(C)C (stereo not given) | -113*
Cc1ccc(-c2cc(-c3ccccc3Cl)[nH]n2)c(O)c1 | -221*
O=[N+]([O-])c1cccc(-c2nc3ccc([N+](=O)[O-])cc3[nH]2)c1 | -142*
CC(=O)c1sc(NC(=O)c2ccc(Cl)cc2)nc1C | -108*
COc1ccc(-c2noc(C3CCCN(C(=O)Nc4ccccc4F)C3)n2)cc1 (stereo not given) | -114*
O=C(CCNC(=O)c1ccccc1Cl)Nc1nc2ccccc2s1 | -83*
C=C1C(=O)C=C[C@]2(C)C[C@@H]3OC(=O)[C@](C)(O)[C@H]3C[C@@H]12 | -527*
Cc1cccc(N2C(=O)c3cccc4c(N5CCCCC5)c([N+](=O)[O-])cc(c34)C2=O)c1C | 62
SMILES | aSyn 5UTR act
N#Cc1ccccc1N/C=C/C(=O)c1ccc(Cl)cc1 | -169*
COc1cc(/C=N/n2cnnc2)ccc1OCc1ccccc1 | -72*
COc1ccc(/C(N)=N/OC(=O)CSc2ccccc2)cc1 | -162*
Cc1cc(C)c2c(CN3CCC(C)CC3)cc(=O)oc2c1 | -157*
O=[N+]([O-])c1ccc(-c2csc(NN=C3CCCC3)n2)cc1 | -177*
CC1(C(=O)OCc2cc(=O)n3cc(Br)ccc3n2)CC1(Cl)Cl (stereo not given) | -140*
Cc1cc(NC(=O)c2ccc3c(c2)OCCO3)no1 | 62
O=C(NCc1ccco1)c1cc(-c2ccc(F)cc2)on1 | -198*
CC(C)Cn1c(/C=N/Nc2nc3ccccc3[nH]2)nc2ccccc21 | -337*
c1ccc(-c2csc(-c3ccncc3)n2)cc1 | -74*
CCc1nnc(NC(=O)c2ccc(S(=O)(=O)N(C)Cc3ccccc3)cc2)o1 | 63
O=C(NNc1c2ccccc2nc2ccccc12)c1ccccc1O | -93*
CSc1nc(-c2ccccc2)cn1-c1ccc(NC(C)=O)cc1 | -106*
COc1ccc(CC(=O)Nc2ccc(-c3ccc4nnc(C)n4n3)cc2)cc1OC | -75*
CCCCN(C)C(=S)Nc1ccc2nc(N3CCN(CC)CC3)cc(C)c2c1 | -70*
CCC(C)NS(=O)(=O)c1ccc(NC(=O)C(Sc2ccccc2)c2ccccc2)cc1 (stereo not given) | 56
CCOc1ccc2c(c1)S/C(=C\c1cccs1)C(=O)N2 | -134*
Cc1cccc(C(=O)N2CCc3cc(-c4nc(NC(=O)CN5CCCC5)sc4C)ccc32)c1 | -71*
O=C(Nc1ccc(-c2cn3c(n2)SCC3)cc1)c1ccco1 | -170*
CC(=O)Nc1ccc(-c2cn3c(n2)SCC3)cc1 | -83*
C/C(=N\Nc1ccc(Cl)c(C(=O)O)c1)c1ccc2c(c1)OCO2 | -73*
Cc1ccc2c(COC(=O)c3ccccc3Br)cc(=O)oc2c1 | -179*
Cc1cc(SCC(=O)N/N=C/c2ccc(O)c(O)c2O)c(C)cc1Br | 68
CCOC(=O)c1ccc(NCc2ccc(N(C)C)cc2)cc1 | -87*
O=c1c2ccccc2nc(SCc2nc3ccccc3s2)n1CCCO | -182*
SMILES | aSyn 5UTR act
O=C(c1ccc(Br)cc1)c1coc2ccc(O)cc12 | -92*
Cc1ccn2cc(C(=O)Nc3ccccc3N3CCOCC3)nc2c1 | -90*
CC(=O)c1ccc(NC(=S)NC(=O)/C=C/c2ccco2)cc1 | -101*
Cc1ccc(-c2csc(NC(=O)c3ccc([N+](=O)[O-])o3)n2)cc1 | -234*
c1ccc(CNc2nc(NCc3ccccc3)c3ccccc3n2)cc1 | 106
Cn1ccc(NC(=O)Nc2ccc(Cl)cc2Cl)n1 | -112*
